The list is not random: actives were taken first. Their share in the collection is about 3.3%.
Hsp90 Hop PPI: changes Hsp90-Hop TPR2A binding signal, up or down | AlphaScreen TPR2A-His6 binding biotin-Hsp90 C-terminal peptide | Potency, µM (highest dose often 57 µM), for inactives: top-dose activity change, negative = inhibition | hit rate 0.44% among 71,000; active = well fitted curve in either direction with a large enough effect; inconclusive = small, poorly fitted or top-dose-only effect, or another doubt; also: potency is read from the fitted curve at half-maximal effect; % is scaled to controls: 0 for no effect and ±100 for the full control effect
BRCT PPI green: inhibitors of human BRCA1 BRCT-phosphoprotein interaction (green fluorophore); P38398; BRCA1 BRCT-phosphopeptide binding, green fluorescence polarization; Potency, µM (titrated, usually from 76.9 µM), inactives show at the top dose activity change, negative = inhibition, actives largely listed as inhibitors; hit rate 0.05% among 75,000; AID 875;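 also: potency is read from the fitted curve at half-maximal effect; plate controls were peptide without protein for full effect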
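Fluorescence polarization: His-tagged BRCT (~35 kDa BRCA1 C-terminus, 250 nM) bound to 100 nM fluorescein-labeled phosphorylated 10-aa BACH1 peptide, pH 7.3 phosphate buffer with DTT and Tween 20. Compounds incubated 12 min at room temperature; inhibition read as lowered polarization.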
HEK293 cAMP ctrl: counter-screen for TSHR agonists: cAMP increase in parental HEK293 | AID 938 | hit rate 2.5% among 73,000 | Potency, µM (highest dose often 57.1 µM), without a hit: at the highest dose activation, actives largely listed as activators | parental HEK293 CNG cAMP sensor, membrane potential fluorescence; also: potency is read from the fitted curve at half-maximal effect; % of control where 0% means no effect; nearly all actives have a fitted effect of over 55% in size
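Counterscreen for endogenous-receptor signalling: CNG-channel HEK 293 cells report cAMP rise by membrane depolarization. After 60 min dye equilibration with 100 uM RO 20-1724, compounds incubated 30 min before bottom-read fluorescence at 590 nm.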
YjeE inh: YjeE (TsaE) inhibition, E. coli | purified YjeE enzyme, qHTS inhibition assay | Potency, µM | hit rate 0.05% among 71,000 | AID 605
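Fluorescence polarization of a BODIPY Texas Red–ADP probe (2 uM) bound to purified YjeE (10 uM) was read after 15 min room-temperature incubation with compounds. Loss of polarization marks inhibitors; ADP serves as titrated control.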
TSHR agonist: agonists of human thyroid stimulating hormone receptor; Potency, µM (highest dose often 57.1 µM), for inactives: top-dose activation, most hits filed as activators; HEK293-CNG-TSHR cells (CNG channel as cAMP sensor), membrane potential dye, cAMP; hit rate 0.48% among 73,000; P16473; active = well fitted activation curve with a large enough effect in the main read-out, with a control signal flat, not every such curve was filed as active; inconclusive = small, poorly fitted or top-dose-only effect, or a change in a side signal; inactive = no such curve, though single readings can be large or run the other way; % of control where 0% means no effect;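 also: the control signal comes from parental cells without the receptor; potency is read from the fitted curve at half-maximal effect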
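cAMP rise detected as CNG-channel membrane depolarization by fluorescent dye (emission 590 nm), 30 min after compound, following 60 min dye loading containing 100 uM RO 20-1724 at room temperature. Cells: TSHR/CNG HEK 293, with parental CNG HEK 293 as control.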
BRCT PPI red: disrupts BRCA1 BRCT binding to phosphoprotein, red fluorophore readout | AID 892 | hit rate 0.03% among 75,000 | BRCT-phosphopeptide binding, red fluorescence polarization | Potency, µM (doses to about 76.9 µM), for inactives: at the highest dose activity change, negative = inhibition, most hits filed as inhibitors | P38398; also: % is scaled to controls: 0 for no effect and ±100 for the full control effect
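Fluorescence polarization: 100 nM His-tagged BRCA1 BRCT with 100 nM TAMRA-labelled phospho-BACH1 decapeptide, phosphate buffer pH 7.3 with 150 mM NaCl, DTT, 0.01% Tween 20; 12 min RT. Binding inhibition seen as FP decrease.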
Starred values were filed as active, the others as inactive; i = inactive; ? = inconclusive; . = no result given; ! = not confirmed by another sample; [ ] = remark or other dose. Unless noted, calls follow the shape of the dose curve; as a rule, active = well fitted curve in the direction sought with a large enough effect; inconclusive = small, poorly fitted or top-dose-only effect, or another doubt; inactive = no such curve, though single readings can be large; an effect the other way counts as inactive or inconclusive.

SMILES	Hsp90 Hop PPI	BRCT PPI green	HEK293 cAMP ctrl	YjeE inh	TSHR agonist	BRCT PPI red
N#CC(C(=O)C12CC3CC(CC(C3)C1)C2)c1nc2ccccc2[nH]1 (stereo unspecified)	-8%	1%	3.2µM*	i	?	1%
O=c1cc(-c2ccc(O)c(O)c2)oc2cc(O)cc(O)c12	-7%	-2%	-2%	i	-4%[25.6 µM]	0%
NC[C@H](O)c1cc(O)c(O)cc1F	-20%	-2%	-4%	i	-6%	0%
CCCN[C@@H]1CCc2c(OC)cccc2[C@@H]1C	-1%	0%	28%	i	27%	-1%
CC(C)C[C@H]1C(=O)N2CCC[C@@H]2[C@]2(O)O[C@](NC(=O)[C@H]3C=C4c5cccc6[nH]cc(c56)C[C@H]4N(C)C3)(C(C)C)C(=O)N12	?	.	-19%	i	-18%	.
C[C@@H](Cc1ccc(Cl)cc1Cl)NO	-4%[11 µM]	-2%[15.4 µM]	-3%[11.4 µM]	i	1%[11.4 µM]	1%[15.4 µM]
CCCN1CCC[C@H](c2cccc(C#N)c2)C1	-6%	-6%	?	i	?	1%
CCOc1ccc2[nH]c(=O)c(CN(CCO)C3(c4nnnn4C4CCCCC4)CCCCC3)cc2c1	-2%	-1%	25µM*	i	?	-3%
C[C@]12Cc3cn4c(nc3C=C1CC[C@H]1[C@@H]2CC[C@@]2(C)[C@H]1CC[C@@]2(O)C#N)nc1ccccc14	-8%	10%	?	i	?	-2%
O=C(O)c1cc[c]([Hg][S]c2ncnc3nc[nH]c23)cc1	-5%[11 µM]	1%[15.4 µM]	22%[11.4 µM]	i	-9%[11.4 µM]	0%[15.4 µM]
N#CC(C#N)=NNc1cccc(Cl)c1	.	-2%	0.63µM*	.	?	0%
CSC([N-]/N=C/c1cccc(C)n1)=[S]=[Cu].CS[C@H]([S-])[N-]/N=C/c1cccc(C)n1	3.2µM*	-3%[15.4 µM]	-2%[11.4 µM]	i	-7%[11.4 µM]	0%[15.4 µM]
COc1ccc2c(c1)[C@]13CCCC[C@@H]1[C@H](C2)NCC3	-9%	-2%	?	i	?	2%
Cc1[nH]nc2c1C1(CCC3(CC1)OCCO3)C(C#N)=C(N)O2	-6%	1%	1%	i	10µM*	-2%
CCC/C=C(\CCC)C(NP(=O)(c1ccccc1)c1ccccc1)c1ccccc1 (stereo unspecified)	?	-3%	?	i	?	0%
C[C@H](N)c1cccc(Cl)c1Cl	-9%	1%	8%	i	2%	1%
N#CC(C#N)=NNc1ccc(OC(F)(F)F)cc1	.	-4%	0.63µM*	.	?	-4%
COc1ccc(C[C@@H]2NC[C@H](O)[C@H]2OC(C)=O)cc1	-2%	.	1%	i	0%	.
NC(N)=Nc1ccc2[nH]c3c(c2c1)C[C@]1(O)[C@@H]2Cc4ccc(O)c5c4[C@]1(CCN2CC1CC1)[C@H]3O5	-23%	1%	0.016µM*	i	?	-1%
O=c1c(O)c(-c2ccc(O)c(O)c2)oc2cc(O)cc(O)c12	13µM*!	-7%	-31%	i	-34%	-9%
Cc1nn(-c2ccccc2)c2c1C(c1ccc3c(c1)OCO3)SCC(=O)N2 (stereo unspecified)	-5%	-4%	13%	i	10µM*	1%
C=C(C)CN1CC[C@@]23c4c5ccc(O)c4O[C@H]2c2[nH]c4ccccc4c2C[C@]3(O)[C@@H]1C5	-7%	-2%	4%	i	-1%	2%
CNc1ccc2oc(C[C@@H]3O[C@@]4(CC[C@H]3C)O[C@@H]([C@@H](C)C(=O)c3ccc[nH]3)[C@@H](C)C[C@H]4C)nc2c1C(=O)O	-18%	.	12%	i	16%	.
CC(C)c1nccn1Cc1ccc(Cl)cc1Cl	3%[11 µM]	-1%[15.4 µM]	3.2µM*	i	?	1%[15.4 µM]
CCCN(CCC)[C@@H]1CCc2c(OC)cccc2[C@@H]1C	-2%	-2%	32µM*	i	?	1%

Bioassay records as filed in PubChem.
